Bead autofluor – compound fluorescence in toxin protease inhibitor counterscreen; fluorescence intensity (no concentration beside the values); actives 3.1% (n = 360,000); compound autofluorescence counterscreen, microsphere flow cytometry; stronger effect = higher value; AID 624483; in the data active = fluorescence intensity above about 16000; inconclusive = no clear call, values can overlap the other calls
Anthrax LF prot – anthrax lethal factor protease inhibition | P15917 | multiplex microsphere protease cleavage assay, LF | inhibition, % at 10 µM | actives 0.12% (n = 360,000); note: plate controls were buffer without enzyme for full effect and enzyme alone for no effect
MazF activator – increases E. coli MazEF RNase cleavage of RNA; P0AE70; FAM/BHQ RNA-DNA oligo cleavage fluorescence, 5 h; activation, % at 20 µM; actives 0.32% (n = 350,000); AID 504720; in the data active = activation above about 50%
BoNT-F LC inh – BoNT F light chain protease inhibition. inhibition, % at 10 µM. AID 588497. actives 0.22% (n = 360,000). Multiplex microsphere protease cleavage assay, flow cytometry; in the data active = inhibition above about 35%, passing the limit was not always enough; inconclusive = no clear call, values can overlap the other calls; note: plate controls were buffer without enzyme for full effect and enzyme alone for no effect
BoNT-A LC inh2 – blocks Botulinum neurotoxin A light chain protease; actives 0.17% (n = 360,000); inhibition, % at 10 µM; multiplex microsphere protease substrate cleavage, flow cytometry; AID 588499; note: plate controls were buffer without enzyme for full effect and enzyme alone for no effect
* hit, by the source's call; ? = inconclusive; . = no result shown. Most compounds without a hit are left out; they make up all but 3.6% or so of the library. Cut-off read from the data, not from the text of the source, unless noted: active = inhibition above about 30%; inconclusive = no clear call, values can overlap the other calls; inactive = below that.

SMILES	Bead autofluor	Anthrax LF prot	MazF activator	BoNT-F LC inh	BoNT-A LC inh2
O=C(Nc1nc2c(s1)CCCC2)C1CCCN1C(=O)c1cccs1 (centres undefined)	16410*	0	6	-1	0
O=c1c2ccc(Cl)cc2[nH]c(=S)n1Cc1cccnc1	21022*	-4	2	7	4
CCCCn1c(SCC(=O)N2CCCCC2)nc2cc(S(N)(=O)=O)ccc21	19717*	-1	-7	-1	0
CC1(C(=O)Nc2ccc3ccccc3c2)CCC(=O)N1CCc1c[nH]c2ccccc12 (centres undefined)	4226	-13	.	-1	0
O=C(Cc1nc(-c2cnccn2)no1)NNC(=O)Nc1ccccc1	4072	35*	4	?	?
O=S(=O)(c1ccccc1)c1cnc(-c2cccnc2)nc1-c1ccc(Cl)cc1Cl	9846	6	0	4	1
COc1ccc(NC(=O)c2sccc2SCc2cccc(C(F)(F)F)c2)cc1	8053	-6	-8	-5	-1
COCCn1c(=S)[nH]c2cc(C(=O)NC3CCCCCC3)ccc2c1=O	3556	2	-5	1	0
O=C(c1ccccc1F)N(Cc1cccs1)C1CCS(=O)(=O)C1 (centres undefined)	6039	0	3	4	0
O=S(=O)(Nc1ncccn1)c1ccc(Cl)cc1	.	.	6	.	.
CC(=O)NC(CSC(CC(=O)c1ccco1)c1ccc(C)cc1)C(=O)O (centres undefined)	4338	-2	249*	-2	0
COc1ccc(-n2nc(N)c3c(=O)oc(N(C)C)nc32)cc1	16554*	-3	-1	-2	0
CCOc1ccc(-c2cc(CCCC(=O)NCCc3ccccc3)no2)cc1	3902	-1	6	2	0
Cc1cc(OCCCCOc2ccc(S(N)(=O)=O)c(C)c2)ccc1S(N)(=O)=O	3076	0	-3	14	-2
CC(C)OC(=O)CSc1nnc(-c2ccc(Cl)cc2)n1N	21439*	2	7	-7	-5
Cc1ccc(C2=N/C(=C\c3cccs3)C(=O)N2Nc2ccccc2)cc1	2321	64*	-5	51*	120*
Cc1ccccc1NC(=O)c1ccccc1O	22757*	-1	-10	0	0
CCCCC(O)(CCN1CCOCC1)c1ccc(Cl)cc1 (centres undefined)	21851*	-8	2	3	3
CCOC(=O)c1cnc(-n2nc(C)cc2C)nc1N1CCOCC1	23062*	-3	11	0	0
Cc1cc(C(=O)Nc2nc3c(s2)CCCC3)cs1	16226*	-4	-4	-4	-2
NC(=O)c1ccc(SCC(=O)NC2CCCCC2)c([N+](=O)[O-])c1	3184	-2	10	-2	0
Cc1ncoc1C(=O)Nc1ccc2c(c1)OCCO2	18125*	-5	3	6	6
COc1cccc(C(C)=C2SC(=S)NC2=O)c1	3975	1	-11	9	0
CCSc1nnc(-c2cc(Br)ccc2N)c(=O)[nH]1	2107	1	0	-3	1
c1ccc(-c2cn3c(n2)CCC3)cc1	2699	-3	-2	-6	0
SMILES	Bead autofluor	Anthrax LF prot	MazF activator	BoNT-F LC inh	BoNT-A LC inh2
CCC(C)OC(=O)C1=C(C)NC(=O)NC1c1ccc(F)cc1 (centres undefined)	10770	0	-2	-6	-1
CC(=NCCCn1ccnc1)c1c(O)n(Cc2ccccc2)c(=O)[nH]c1=O	20727*	-13	5	3	4
Cc1ccc(C(=O)COC(=O)C2CC3CCCC(C2)C3=O)cc1[N+](=O)[O-] (centres undefined)	?	2	6	-5	0
CN(/N=C/c1c[nH]c2ccccc12)c1cnn(-c2ccc(F)c(Cl)c2)c(=O)c1Cl	20923*	-4	19	0	-1
C[C@@H]1CN([C@@H](C)CO)C(=O)CCCn2nncc2CO[C@H]1CN(C)C(=O)c1ccc(N2CCN(C)CC2)cc1	2965	-12	-6	2	0
CC(=O)n1cc(C2C(=O)CC(C)(C)CC2=O)c2ccccc21	21921*	-2	6	6	3
O=C(OCC#CCSc1nnc(-c2cccc3ccccc23)o1)c1ccco1	20284*	-2	-1	-4	?
O=C(/C=C/c1cccc(Cl)c1)Nc1ccncc1	21112*	-3	-2	-2	-2
Cc1ccccc1C(=O)Nc1ccc(N(C)C)c2ccccc12	3586	14	-12	?	6
Cc1ccc(N=C2NC(=O)/C(=C/c3cccs3)S2)cc1C	10283	2	54*	1	1
COc1ccc(C(=O)N/N=C/c2sc3ccccc3c2O)cc1	2396	8	-53	-5	21
Cc1cc(CNC(=O)c2cc(COc3c(F)cccc3F)on2)nn1C	2443	0	-1	0	0
COC(=O)Nc1ccc(S(=O)(=O)N(C)C)cc1	20816*	-3	4	-2	0
Cc1cc(C(=O)N2CCCCCC2)cs1	23371*	-4	6	-2	-1
CN1CCN(S(=O)(=O)c2ccc(NC(=O)c3ccc(F)cc3Cl)cc2)CC1	3183	26	10	47*	4
CCN(c1ccccc1)S(=O)(=O)c1ccc(N)c(OC)c1	3750	1	1	6	0
N#C/C(N)=C(/C#N)N=Cc1cccc(Cl)c1	.	.	4	.	.
CC(=O)c1cccc(NC(=O)Nc2ccc(C(=O)N3CCCC3)cc2)c1	22040*	-1	0	2	0
COc1ccc(C(=O)NCCc2nnc(SCC(=O)Nc3ccccc3C(C)C)n2C)cc1	20025*	-3	2	0	0
CCOC(=O)/C(=C/C=C1\Sc2cc(C)c(C)cc2N1CC)C(C)=O	16482*	23	-373	20	40*
Cn1c(=O)c2c(nc(N3CCN(c4ccccn4)CC3)n2Cc2ccccc2Cl)n(C)c1=O	21245*	1	14	7	?
COc1cccc(NC(=O)c2cnc(NS(=O)(=O)c3ccccc3)nc2)c1	3799	-3	-6	0	0
CCn1c(=O)cc(OCC(=O)Nc2ccc(OC)c(OC)c2)c2ccccc21	2067	0	-8	-2	0
COc1ccc(C(=O)NCC(=O)OCC(=O)NCc2ccc3c(c2)OCO3)cc1	3818	-10	2	-9	0
